Screening results (PubChem)
PG9 Ab binder: PG9 antibody binding by small molecule | TR-FRET gp120-PG9 antibody binding | inhibition, % at 6.7 µM | 360,000 tested, 0.43% active | AID 624416; in the data active means inhibition above about 8.5%
PKA-R1A act: PKA-R1A complex activation; 340,000 tested, 0.083% active; P00514+P68181; activation, % at 11.4 µM; PKA-R1A dissociation, Cy5-IP20 fluorescence polarization; scaled: DMSO 0%, 113 µM cGMP 100%;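 active means percent activation above the mean of all tested compounds plus 3 SD, cut at about 19% in these data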;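 further: higher means more PKAc released from R1A so a rise in polarization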
PKA-R2B act: activators of human PKA-R2B complex. 340,000 tested, 0.079% active. PKA-R2B holoenzyme dissociation, Cy5-IP20 fluorescence polarization; R2B truncated from residue 108, S112A mutant; 0% DMSO only, 100% 113 µM cGMP. activation, % at 11.4 µM;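 active means activation above a cutoff set at the mean over all compounds plus 3 SD, cut at about 18% in these data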;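 further: higher means more holoenzyme dissociation and a rise in polarization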
NR1D1 modulator: modulators of human Rev-erb alpha DNA binding. P20393. Rev-erbα–FITC-DNA binding, fluorescence polarization, 90 min. activity, % at 10 µM. 370,000 tested, 0.79% active. AID 1259318;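 active means activity above about 14%, limit read from the data; passing the limit was not always enough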;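 further: 0% = DMSO wells with 35 nM protein and 100% = DMSO wells with 750 nM protein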
Target sequence (P20393 whole entry, looked up): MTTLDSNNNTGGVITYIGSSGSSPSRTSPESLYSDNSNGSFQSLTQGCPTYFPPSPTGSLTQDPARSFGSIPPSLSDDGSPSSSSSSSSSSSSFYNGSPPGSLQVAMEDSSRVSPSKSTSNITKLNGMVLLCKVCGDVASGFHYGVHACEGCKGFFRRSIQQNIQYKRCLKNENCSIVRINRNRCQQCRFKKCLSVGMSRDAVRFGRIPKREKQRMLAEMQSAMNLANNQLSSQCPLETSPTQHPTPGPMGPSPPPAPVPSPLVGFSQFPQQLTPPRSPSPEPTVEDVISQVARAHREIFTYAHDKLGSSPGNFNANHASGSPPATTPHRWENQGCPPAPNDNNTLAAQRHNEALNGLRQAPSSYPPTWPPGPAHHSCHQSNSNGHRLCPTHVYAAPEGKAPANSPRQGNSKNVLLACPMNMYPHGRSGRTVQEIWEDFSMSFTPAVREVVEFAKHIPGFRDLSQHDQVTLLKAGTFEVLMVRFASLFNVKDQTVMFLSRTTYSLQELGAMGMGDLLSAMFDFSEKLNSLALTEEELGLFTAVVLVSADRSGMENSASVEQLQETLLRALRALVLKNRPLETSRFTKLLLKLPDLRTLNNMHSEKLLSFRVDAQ
NR1D1 mod conf: Rev-erb alpha (human) modulation, hit confirmation; shares compounds with NR1D1 modulator; Rev-erb alpha FITC-DNA binding, fluorescence polarization, 90 min; activation, % at 25 µM; 3,000 tested, 61% active;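 active means activation at or above a set limit, or at least 3 SD above the negative control mean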;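 further: 0% = 35 nM protein with DMSO and 100% = 750 nM protein high control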
RORg counter: RORgamma DNA-binding activity, dose-response counter-screen. 910 tested, 8% active. purified RORgamma protein-FITC-DNA binding, fluorescence polarization. shares compounds with NR1D1 modulator. IC50, µM;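 active means Compounds whose fitted half-maximal concentration for disrupting protein-DNA binding is below 10 micromolar; the record names Rev-erb in its text, so the target is in doubt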
Starred values were filed as active, the others as inactive; i = inactive; x = no result shown. In the library only some 1.2% were active in any assay of this set; here they are far more common.

SMILES	PG9 Ab binder	PKA-R1A act	PKA-R2B act	NR1D1 modulator	NR1D1 mod conf	others
Cc1cccc(-n2nc(C(=O)Nc3ccccc3)n3c(=O)cc(-c4ccccc4)nc23)c1	0.3	-1.0	-13.0	4.9	x
CCCn1c(NC(=O)c2ccc(C)cc2)nc2ccccc21	3.8	2.6	-0.1	-1.6	x
Cn1c(=O)oc2cc(S(=O)(=O)N3CCN(c4cccc(C(F)(F)F)c4)CC3)ccc21	x	x	x	-7.3	x
N#Cc1ccc(Oc2ccc(-c3nc4ccccc4nc3-c3ccccc3)cc2)cc1C#N	2.1	3.1	-11.9	23.3*	37.7*	RORg counter=>40
COc1ccc(-c2nn(CC(=O)Nc3ccc(Cl)c(Cl)c3)c(=O)c3ccccc23)cc1	1.7	-3.3	0.4	21.7*	13.5
CCc1ccc([C@H]2[C@@H]3C(=O)C[C@@H]4C(=O)N(C)C(=O)[C@@H]4[C@@H]3CN2S(=O)(=O)c2ccc(C)cc2)cc1	0.2	x	x	16.0*	1.3
CCCC[C@H](C(=O)N(C)c1ccccc1)[C@@H](O)c1ccc2ccccc2c1	x	x	x	-1.6	x
CCC(C)(C)c1ccc(OCCCC[n+]2cccc(C)c2C)c(C(C)(C)CC)c1	-1.1	-2.0	-3.7	41.7*	43.0*
Cc1[nH]nc2c1C(c1ccco1)C(C#N)=C(N)O2 (stereo not given)	-0.6	9.8	7.6	3.6	x
COC(=O)[C@]12C[C@H](CC(=O)N3CCN(C(=O)c4ccco4)CC3)C(=O)N(Cc3ccc(Cl)cc3Cl)C1=C[C@H](C(C)C)O[C@@H]2C1CC1	x	x	x	-0.2	x
CC(C)(C=O)Cc1cc(C(C)(C)C)c(O)c(C(C)(C)C)c1	-1.3	4.8	0.8	21.5*	18.8*
CCN(CC)C(=O)CC[C@H]1CC[C@]2(CCCN(S(C)(=O)=O)C2)O1	x	x	x	1.3	x
O=c1[nH]c(/C=C/c2ccccc2OC(F)F)nc2c1cnn2-c1ccccc1	2.7	-4.6	3.8	23.8*	4.6
NC(=O)CSc1nc2ccccc2n1-c1ccccc1	-0.9	-18.8	-4.6	-2.0	x
Cc1ccc2nc(-c3ccc(NC(=O)CSc4nnc(Cc5cccs5)n4C)cc3)sc2c1	x	x	x	43.4*	24.8*
NC(=O)COc1ccc(/C=N\NC(=O)c2ccc(-c3ccccc3)cc2)cc1	1.9	-12.0	-0.1	35.1*	20.5*
Cc1ccccc1NC(=O)Cc1nc(COC(=O)c2cc(Cl)ccc2O)cs1	3.2	-9.9	-4.9	18.8*	7.5
O=C(Nc1ccnc(=O)[nH]1)c1sc2ccccc2c1Cl	2.5	-10.1	-8.6	37.2*	22.6*
COc1ccc(/C=C/C(=O)NCC2COc3ccccc3O2)c(OC)c1 (stereo not given)	-0.3	-6.6	7.0	-4.1	x
O=C(N[C@@H](CO)[C@H](O)c1ccc([N+](=O)[O-])cc1)C(Cl)Cl	x	x	x	-4.4	x
O=C1c2cccc3c(N4CCCCC4)ccc(c23)C(=O)N1c1ccccc1O	0.9	-5.8	-2.5	27.1*	32.9*	RORg counter=>40
CC(=O)c1cccc(NC(=O)CCn2c(=S)oc3ccccc32)c1	-1.0	-1.6	-11.1	29.3*	12.1
O=C(c1ccccc1)N1N=C(c2ccccc2O)CC1c1ccccc1 (stereo not given)	3.7	-12.4	0.2	56.7*	35.9*	RORg counter=6.88*
CCCC[C@@H](CC)COC(=O)c1ccccc1O	x	x	x	2.2	x
Nc1c(-c2ccccc2)cnc2c(-c3ccccc3)cnn12	-2.7	-0.8	2.1	-4.0	x
SMILES	PG9 Ab binder	PKA-R1A act	PKA-R2B act	NR1D1 modulator	NR1D1 mod conf	others
C=CCN1C(=O)[C@H](CC(=O)NCc2cccc3ccccc23)[C@@]2(C(=O)OCC)CCCC=C12	x	x	x	0.6	x
Cc1nonc1NC(=O)CSc1nc(C2CCCCC2)nc2ccccc12	-0.3	-0.8	0.4	0.4	x
Cc1cc2nc(SCC(=O)Nc3nonc3C)c3c(c2cc1C)CCCC3	0.8	-6.4	-5.6	103.4*	81.4*
COc1ccccc1-c1nc(SCC(=O)N(C)c2ccccc2)c2c(=O)n(C)c(=O)n(C)c2n1	-0.1	0.5	-2.6	81.5*	46.1*	RORg counter=>40
Cc1ccccc1S(=O)(=O)N1CCC(c2nc3ccccc3o2)CC1	x	x	x	-0.2	x
CCCCn1c(=O)[nH]c2c(oc3ccccc32)c1=O	0.5	-0.2	9.2	7.8	x
Cc1n[nH]c(=S)c2nn(-c3cccc(Cl)c3)c(C)c12	5.6	x	x	1.9	x
O=C(c1ccc(Cl)cc1)C1C2C(=O)N(c3ccccc3)C(=O)C2C2CCCN21 (stereo not given)	-0.6	3.8	-3.6	0.0	x
